This note sets out measurements from PubChem BioAssay (EPA / NIEHS).

Active and inactive are the calls of the source. The calls were made as follows: active = hit-call score of the fitted dose curve at least 0.9, where 1 is the maximum; inactive = score below 0.9.

Conditions in all cases: mRNA level, 48 h; actives raise or lower the signal
Read-out in assay [1]: Lipoprotein lipase (LPL), LPL (gene 4023)
Description: LTEA_HepaRG_LPL: Life Technologies and Expression Analysis (LTEA) Assay for Lipoprotein lipase (LPL) using HepaRG (AID 2283515). An outline of the steps: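 Differentiated HepaRG cells, plated 48 h, then exposed 48 h in serum-free induction medium to 8 concentrations (top 100 uM, half-log steps) in 0.5% DMSO, duplicate. LPL mRNA measured by qRT-PCR, normalized to ACTB, GAPDH and POLR2A.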

Read-out in assay [2]: MicroRNA 122 (MIR122), gene 406906
Description: LTEA_HepaRG_MIR122: Life Technologies and Expression Analysis (LTEA) Assay for MicroRNA 122 (MIR122) using HepaRG (AID 2283516). Also: the transcript read is the microRNA miR-122. An outline of the steps: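 Differentiated human HepaRG cells in serum-free induction medium exposed 48 h to 8 half-log concentrations from 100 uM in 0.5% DMSO, duplicate. MIR122 quantified by Fluidigm TaqMan qRT-PCR, normalised to ACTB, GAPDH, POLR2A; fold change fitted bidirectionally versus DMSO.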

Read-out in assay [3]: matrix metalloproteinase-10 (MMP10), MMP10 (gene 4319)
Description: LTEA_HepaRG_MMP10: Life Technologies and Expression Analysis (LTEA) Assay for matrix metalloproteinase-10 (MMP10) using HepaRG (AID 2283517). An outline of the steps:
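Differentiated HepaRG cells in serum-free induction medium exposed 48 h in duplicate to 8-point half-log series up to 100 uM in 0.5% DMSO. mRNA quantified by qRT-PCR, normalised to ACTB, GAPDH, POLR2A; bidirectional fit versus DMSO.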

Read-out in a further assay: MYC, MYC (gene 4609)
Description: LTEA_HepaRG_MYC: Life Technologies and Expression Analysis (LTEA) Assay for MYC using HepaRG (AID 2283518). An outline of the steps:
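Differentiated human HepaRG cells, plated 48 h then switched to serum-free induction medium, were exposed in duplicate for 48 h to 8-point half-log series up to 100 uM in 0.5% DMSO. MYC mRNA measured by qRT-PCR, normalized to ACTB/GAPDH/POLR2A.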

Read-out in assay [4]: matrix metalloproteinase-3 (MMP3), MMP3 (gene 4314)
The assay is described as follows: LTEA_HepaRG_MMP3: Life Technologies and Expression Analysis (LTEA) Assay for matrix metalloproteinase-3 (MMP3) using HepaRG (AID 2283519). An outline of the steps: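 HepaRG cells (~100,000/well) in serum-free induction medium were dosed in duplicate for 48 h with an 8-point half-log series from 100 uM, 0.5% DMSO. MMP3 mRNA was quantified by Fluidigm TaqMan qRT-PCR, normalized to three housekeeping genes.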

Read-out in assay [5]: Paternally Expressed 10 (PEG10), PEG10 (gene 23089)
Description: LTEA_HepaRG_PEG10: Life Technologies and Expression Analysis (LTEA) Assay for Paternally Expressed 10 (PEG10) using HepaRG (AID 2283520). An outline of the steps:
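Differentiated HepaRG cells exposed 48 h in serum-free induction medium to eight half-log concentrations topping at 100 uM, 0.5% DMSO, in duplicate. PEG10 mRNA quantified by TaqMan qRT-PCR, normalized to ACTB, GAPDH and POLR2A; bidirectional fit versus DMSO.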

Read-out in assay [6]: Nuclear factor NF-kappa-B p105 subunit (Homo sapiens) (UniProt P19838)
Description: LTEA_HepaRG_NFKB1: Life Technologies and Expression Analysis (LTEA) Assay for Nuclear Factor Kappa B Subunit 1 (NFKB1) using HepaRG (AID 2283521).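 Also: TaqMan qRT-PCR transcript normalised to ACTB GAPDH and POLR2A housekeeping genes.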 In outline:
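Differentiated human HepaRG cells in serum-free induction medium with 0.5% DMSO were exposed for 48 h to eight half-log concentrations, top 100 uM, in duplicate. NFKB1 mRNA measured by Fluidigm TaqMan qRT-PCR, normalised to ACTB, GAPDH and POLR2A; bidirectional fit versus DMSO.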

Read-out in assay [7]: Protein phosphatase 2A (PPP2R4), PTPA (gene 5524)
The assay is described as follows: LTEA_HepaRG_PPP2R4: Life Technologies and Expression Analysis (LTEA) Assay for Protein phosphatase 2A (PPP2R4) using HepaRG (AID 2283522). In outline: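 Differentiated human HepaRG cells in serum-free induction medium were exposed 48 h to 8 concentrations (top 100 µM, half-log steps, duplicate) in 0.5% DMSO. PPP2R4 mRNA was measured by TaqMan qRT-PCR, normalised to ACTB, GAPDH and POLR2A, and fitted bidirectionally versus DMSO.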

Read-out in assay [8]: Phosphatase and tensin (PTEN), PTEN (gene 5728)
The assay is described as follows: LTEA_HepaRG_PTEN: Life Technologies and Expression Analysis (LTEA) Assay for Phosphatase and tensin (PTEN) using HepaRG (AID 2283523). In outline:
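HepaRG cells, 48 h after plating, exposed in duplicate for 48 h in serum-free induction medium to 8 half-log concentrations up to 100 uM (0.5% DMSO). PTEN mRNA by qRT-PCR, normalized to ACTB, GAPDH, POLR2A; bidirectional fit versus DMSO.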

Read-out in assay [9]: solute carrier (SLC22A1), SLC22A1 (gene 6580)
The assay is described as follows: LTEA_HepaRG_SLC22A1: Life Technologies and Expression Analysis (LTEA) Assay for solute carrier (SLC22A1) using HepaRG (AID 2283524). An outline of the steps:
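Differentiated human HepaRG cells in serum-free induction medium, exposed 48 h in duplicate to 8-point half-log series from 100 µM top in 0.5% DMSO. SLC22A1 mRNA by TaqMan qRT-PCR normalized to ACTB, GAPDH, POLR2A; bidirectional fit versus DMSO.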

Read-out in assay [10]: Pyruvate Dehydrogenase Kinase 4 (PDK4), PDK4 (gene 5166)
Description: LTEA_HepaRG_PDK4: Life Technologies and Expression Analysis (LTEA) Assay for Pyruvate Dehydrogenase Kinase 4 (PDK4) using HepaRG (AID 2283525). In outline: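 HepaRG cells plated 48 h, then switched to serum-free induction medium and exposed in duplicate for 48 h to 8 half-log concentrations from 100 uM in 0.5% DMSO. PDK4 mRNA measured by qRT-PCR, normalized to ACTB, GAPDH and POLR2A; bidirectional fit versus DMSO.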

Read-out in assay [11]: NAD(P)H dehydrogenase [quinone] 1 (NQO1), NQO1 (gene 1728)
Description: LTEA_HepaRG_NQO1: Life Technologies and Expression Analysis (LTEA) Assay for NAD(P)H dehydrogenase [quinone] 1 (NQO1) using HepaRG (AID 2283526). In outline:
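Differentiated human HepaRG cells in serum-free induction medium, dosed in duplicate for 48 h at 8 half-log concentrations up to 100 uM in 0.5% DMSO. NQO1 mRNA by qRT-PCR normalized to ACTB, GAPDH, POLR2A; bidirectional fit versus DMSO baseline.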

Read-out in assay [12]: Nuclear factor erythroid 2-related factor 2 (Homo sapiens) (UniProt Q16236)
The assay is described as follows: LTEA_HepaRG_NFE2L2: Life Technologies and Expression Analysis (LTEA) Assay for Nuclear factor erythroid 2-related factor 2 (NFE2L2) Transcription Factor using HepaRG (AID 2283527).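 Also: TaqMan qRT-PCR transcript level normalised to ACTB GAPDH and POLR2A housekeeping genes.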 An outline of the steps: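 Differentiated human HepaRG cells, serum-free induction medium, exposed 48 h in duplicate to eight half-log concentrations up to 100 uM in 0.5% DMSO. NFE2L2 mRNA by Fluidigm TaqMan qRT-PCR, normalised to ACTB, GAPDH, POLR2A; bidirectional change versus DMSO.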

Read-out in assay [13]: succinate dehydrogenase complex iron sulfur subunit B (SDHB), SDHB (gene 6390)
Description: LTEA_HepaRG_SDHB: Life Technologies and Expression Analysis (LTEA) Assay for succinate dehydrogenase complex iron sulfur subunit B (SDHB) using HepaRG (AID 2283528). In outline: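 HepaRG cells (~100,000/well, plated 48 h) exposed in duplicate for 48 h in serum-free induction medium to 8-point half-log series from 100 uM in 0.5% DMSO; mRNA by qRT-PCR normalised to ACTB, GAPDH, POLR2A; bidirectional fit versus DMSO.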

Read-out in assay [14]: Signal transducer and activator of transcription 3 (Homo sapiens) (UniProt P40763)
The assay is described as follows: LTEA_HepaRG_STAT3: Life Technologies and Expression Analysis (LTEA) Assay for Signal transducer and activator of transcription (STAT3) using HepaRG (AID 2283529). In outline:
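Differentiated HepaRG cells, serum-free induction medium, dosed 48 h in duplicate, 8 half-log concentrations from 100 uM in 0.5% DMSO. STAT3 mRNA by qRT-PCR, normalised to ACTB, GAPDH, POLR2A; bidirectional fit versus DMSO.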

Read-out in assay [15]: solute carrier (SLCO1B1), SLCO1B1 (gene 10599)
Description: LTEA_HepaRG_SLCO1B1: Life Technologies and Expression Analysis (LTEA) Assay for solute carrier (SLCO1B1) using HepaRG (AID 2283530). An outline of the steps:
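Differentiated human HepaRG cells, plated 48 h, switched to serum-free induction medium and exposed in duplicate for 48 h to 8 half-log concentrations (top 100 uM) in 0.5% DMSO. SLCO1B1 mRNA by TaqMan qRT-PCR, normalized to ACTB/GAPDH/POLR2A.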

Read-out in assay [16]: sulfotransferase 2A1 (SULT2A1), SULT2A1 (gene 6822)
Description: LTEA_HepaRG_SULT2A1: Life Technologies and Expression Analysis (LTEA) Assay for sulfotransferase 2A1 (SULT2A1) using HepaRG (AID 2283531). In outline:
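Differentiated human HepaRG cells in serum-free induction medium were exposed for 48 h to eight half-log concentrations (top 100 uM, 0.5% DMSO). SULT2A1 mRNA was measured by qRT-PCR, normalized to ACTB, GAPDH and POLR2A, and fitted bidirectionally against DMSO.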

Read-out in assay [17]: Transforming Growth Factor (TGFA), TGFA (gene 7039)
Description: LTEA_HepaRG_TGFA: Life Technologies and Expression Analysis (LTEA) Assay for Transforming Growth Factor (TGFA) using HepaRG (AID 2283532). An outline of the steps: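 Differentiated HepaRG cells exposed 48 hours in serum-free induction medium, 0.5% DMSO vehicle, 8-point half-log series from 100 uM, in duplicate. TGFA mRNA by TaqMan qRT-PCR, normalised to ACTB, GAPDH, POLR2A; bidirectional fit versus DMSO.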

Read-out in assay [18]: Transforming Growth Factor (TGFB1), TGFB1 (gene 7040)
Description: LTEA_HepaRG_TGFB1: Life Technologies and Expression Analysis (LTEA) Assay for Transforming Growth Factor (TGFB1) Transporter using HepaRG (AID 2283533). In outline:
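Differentiated human HepaRG cells in serum-free induction medium were exposed in duplicate for 48 h to eight concentrations (top 100 uM, half-log steps, 0.5% DMSO). TGFB1 mRNA was quantified by qRT-PCR, normalized to ACTB, GAPDH, POLR2A, and fitted bidirectionally against DMSO.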

Read-out in a further assay: TIMP1, TIMP1 (gene 7076)
Description: LTEA_HepaRG_TIMP1: Life Technologies and Expression Analysis (LTEA) Assay for TIMP1 using HepaRG (AID 2283534).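 Also: TaqMan qRT-PCR signal normalized to ACTB GAPDH and POLR2A housekeeping genes.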 In outline: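 Differentiated human HepaRG cells in serum-free induction medium were exposed 48 h to chemicals (8 half-log concentrations, top 100 uM, 0.5% DMSO). TIMP1 mRNA was quantified by TaqMan qRT-PCR, normalized to ACTB/GAPDH/POLR2A; bidirectional fit versus DMSO.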

Chain of Signal transducer and activator of transcription 3 (Homo sapiens) (P40763 whole entry, looked up): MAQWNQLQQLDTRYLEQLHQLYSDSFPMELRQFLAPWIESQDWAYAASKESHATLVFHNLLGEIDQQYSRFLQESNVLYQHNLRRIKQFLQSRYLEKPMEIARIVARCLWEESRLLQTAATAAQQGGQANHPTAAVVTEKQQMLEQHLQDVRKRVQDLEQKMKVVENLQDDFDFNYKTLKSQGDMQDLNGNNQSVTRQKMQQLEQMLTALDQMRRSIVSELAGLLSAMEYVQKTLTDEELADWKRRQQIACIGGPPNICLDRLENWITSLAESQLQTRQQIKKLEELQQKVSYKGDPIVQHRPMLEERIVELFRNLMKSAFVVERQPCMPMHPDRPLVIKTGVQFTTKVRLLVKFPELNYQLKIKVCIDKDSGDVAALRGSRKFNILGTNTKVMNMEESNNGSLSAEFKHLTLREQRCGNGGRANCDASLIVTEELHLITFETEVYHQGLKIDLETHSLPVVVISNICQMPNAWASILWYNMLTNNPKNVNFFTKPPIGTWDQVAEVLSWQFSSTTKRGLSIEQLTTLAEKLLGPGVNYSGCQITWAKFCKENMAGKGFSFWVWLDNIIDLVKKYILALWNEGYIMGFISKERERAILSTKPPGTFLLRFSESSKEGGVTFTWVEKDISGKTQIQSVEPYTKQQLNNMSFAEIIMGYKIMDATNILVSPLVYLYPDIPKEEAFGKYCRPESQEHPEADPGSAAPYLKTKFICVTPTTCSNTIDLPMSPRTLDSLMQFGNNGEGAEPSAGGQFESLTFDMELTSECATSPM
Chain of Nuclear factor erythroid 2-related factor 2 (Homo sapiens) (Q16236 whole entry, looked up): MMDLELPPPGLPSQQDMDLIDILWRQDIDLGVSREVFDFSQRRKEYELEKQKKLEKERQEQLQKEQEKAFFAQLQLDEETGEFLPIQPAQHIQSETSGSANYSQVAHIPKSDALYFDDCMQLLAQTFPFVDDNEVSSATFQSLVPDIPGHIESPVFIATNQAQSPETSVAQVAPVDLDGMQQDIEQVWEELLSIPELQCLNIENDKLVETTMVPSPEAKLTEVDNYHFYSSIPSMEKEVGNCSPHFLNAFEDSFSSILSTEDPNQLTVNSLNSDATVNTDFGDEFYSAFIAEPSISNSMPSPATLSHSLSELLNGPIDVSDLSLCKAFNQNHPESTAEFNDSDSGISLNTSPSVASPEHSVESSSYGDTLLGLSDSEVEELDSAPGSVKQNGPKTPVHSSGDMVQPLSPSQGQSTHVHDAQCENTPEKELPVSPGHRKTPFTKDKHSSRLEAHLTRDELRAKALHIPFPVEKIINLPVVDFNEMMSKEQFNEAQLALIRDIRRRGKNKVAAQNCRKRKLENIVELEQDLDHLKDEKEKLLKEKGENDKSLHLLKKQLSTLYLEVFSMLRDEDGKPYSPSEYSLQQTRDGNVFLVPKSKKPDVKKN
Chain of Nuclear factor NF-kappa-B p105 subunit (Homo sapiens) (P19838 whole entry, looked up): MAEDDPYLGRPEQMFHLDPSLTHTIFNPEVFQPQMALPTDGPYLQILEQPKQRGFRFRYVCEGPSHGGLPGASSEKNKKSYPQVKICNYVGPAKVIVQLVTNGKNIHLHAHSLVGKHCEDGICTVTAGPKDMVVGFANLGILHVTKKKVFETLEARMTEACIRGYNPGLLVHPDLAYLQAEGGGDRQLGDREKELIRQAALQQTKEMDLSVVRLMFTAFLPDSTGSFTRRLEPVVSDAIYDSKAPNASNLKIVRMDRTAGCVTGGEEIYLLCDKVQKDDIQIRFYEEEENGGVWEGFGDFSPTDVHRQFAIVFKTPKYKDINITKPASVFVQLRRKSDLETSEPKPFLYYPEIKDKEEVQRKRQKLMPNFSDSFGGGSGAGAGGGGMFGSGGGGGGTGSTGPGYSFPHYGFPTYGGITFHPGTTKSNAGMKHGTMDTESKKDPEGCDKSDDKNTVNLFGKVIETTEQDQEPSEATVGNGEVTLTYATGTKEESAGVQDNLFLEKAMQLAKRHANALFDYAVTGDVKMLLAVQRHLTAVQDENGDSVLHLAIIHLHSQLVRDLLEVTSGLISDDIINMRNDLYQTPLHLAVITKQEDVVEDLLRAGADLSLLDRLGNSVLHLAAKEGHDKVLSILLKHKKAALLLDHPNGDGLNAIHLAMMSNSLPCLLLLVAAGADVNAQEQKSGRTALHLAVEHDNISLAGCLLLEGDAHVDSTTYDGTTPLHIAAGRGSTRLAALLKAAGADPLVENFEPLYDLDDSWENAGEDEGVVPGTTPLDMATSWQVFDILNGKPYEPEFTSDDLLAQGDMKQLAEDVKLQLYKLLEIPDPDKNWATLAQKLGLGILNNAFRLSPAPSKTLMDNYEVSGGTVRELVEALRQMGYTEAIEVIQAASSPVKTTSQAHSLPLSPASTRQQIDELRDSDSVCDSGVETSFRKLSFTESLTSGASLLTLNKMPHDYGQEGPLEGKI

The term AC50 denotes the concentration giving half of the maximal activity seen. Regarding `COC(=O)C(C)Oc1ccc(Oc2ccc(Cl)cc2Cl)cc1` (stereo not given), the AC50 was 27.6 µM (active) in assay [1], 10.4 µM (active) in [5], 50 µM (active) in assay [9] and 32.6 µM (active) in assay [10]. Further, the outcome was “inactive” in assay [2]; “inactive” in assay [3]; “inactive” with MYC, MYC (gene 4609); “inactive” in [4]; “inactive” in [6]; “inactive” in assay [7]. Also, the result in assay [8], in [11], in [12], in [13], in assay [14] and in [15] was inactive. Besides, the outcome in assay [16] is “inactive”; in assay [17], “inactive”; in assay [18] it was “inactive”; in the assay with TIMP1, TIMP1 (gene 7076), “inactive”.
Take `CC(C)Oc1cc(-n2nc(C(C)(C)C)oc2=O)c(Cl)cc1Cl`: the AC50 in assay [1] was 85.5 µM (active); in assay [2] it was 50 µM (active); with MYC, MYC (gene 4609), 89.1 µM (active); in [5], 5.57 µM (active); in assay [9], 42.8 µM (active); in assay [10], 11.6 µM (active). The AC50 in assay [16] is 80.9 µM (active). Besides, the result in [3], in assay [4], in [6], in assay [7], in assay [8] and in assay [11] was inactive. Also, the outcome in assay [12], in [13], in assay [14], in [15], in assay [17] and in assay [18] was inactive. The result with TIMP1, TIMP1 (gene 7076) was inactive.
